Here are results for 9 compounds from PubChem BioAssay (EPA / NIEHS).

Records with an inconclusive call do not appear. Active and inactive are the calls of the source. The calls were made as follows, unless noted: active = hit-call score of the fitted dose curve at least 0.9, where 1 is the maximum; inactive = score below 0.9.

Assay [1] is described as follows: ATG_Sox_CIS: Attagene CIS-FACTORIAL HepG2 Assay for human SRY-box transcription factor (SOX) (AID 2282960). To be noted: HepG2 Attagene cis-factorial SOX reporter, mRNA; actives raise or lower the signal. An outline of the steps: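 After 24 h of chemical treatment, transfected HepG2 reporter cells are lysed for total RNA. Transcript levels come from RT-PCR with labelled primer extension and capillary electrophoresis, analysed bidirectionally versus DMSO.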

For assay [2], the target named is Transcription factor Sp1 (Homo sapiens) (UniProt P08047). Put plainly: ATG_Sp1_CIS: Attagene CIS-FACTORIAL HepG2 Assay for human Specificity Protein 1 (Sp1) (AID 2282961). Particulars: HepG2 Sp1 cis-reporter transcription, actives raise or lower the signal. The procedure, abridged: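 Sp1-driven reporter mRNA, read as capillary electrophoresis fluorescence after RT-PCR, in transiently transfected HepG2 cells dosed for 24 h; signal change in either direction relative to DMSO.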
Transcription factor Sp1 (Homo sapiens), sequence (P08047 whole entry, looked up): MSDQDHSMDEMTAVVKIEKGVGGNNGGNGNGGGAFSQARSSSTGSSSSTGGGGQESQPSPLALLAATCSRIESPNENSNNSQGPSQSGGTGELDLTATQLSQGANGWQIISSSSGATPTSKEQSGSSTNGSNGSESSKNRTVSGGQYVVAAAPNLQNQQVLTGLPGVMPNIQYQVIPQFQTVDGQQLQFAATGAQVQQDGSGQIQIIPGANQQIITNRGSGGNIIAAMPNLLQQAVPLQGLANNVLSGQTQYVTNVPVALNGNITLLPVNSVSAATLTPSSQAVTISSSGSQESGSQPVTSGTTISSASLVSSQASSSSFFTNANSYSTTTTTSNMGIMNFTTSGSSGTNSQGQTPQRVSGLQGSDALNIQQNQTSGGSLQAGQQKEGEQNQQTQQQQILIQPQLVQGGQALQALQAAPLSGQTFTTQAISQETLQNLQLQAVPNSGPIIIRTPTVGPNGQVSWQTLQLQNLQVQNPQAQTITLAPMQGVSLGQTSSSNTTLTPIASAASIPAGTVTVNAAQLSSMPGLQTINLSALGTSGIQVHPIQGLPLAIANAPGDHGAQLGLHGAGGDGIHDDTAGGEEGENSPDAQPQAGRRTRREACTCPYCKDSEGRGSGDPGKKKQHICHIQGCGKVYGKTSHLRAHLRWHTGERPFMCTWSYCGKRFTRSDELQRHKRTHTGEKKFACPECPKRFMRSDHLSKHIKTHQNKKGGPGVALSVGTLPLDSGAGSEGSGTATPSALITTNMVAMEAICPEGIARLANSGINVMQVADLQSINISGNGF

Assay [3] is described as follows: ATG_SREBP_CIS: Attagene CIS-FACTORIAL HepG2 Assay for human Sterol Regulatory Element Binding (SREBP) (AID 2282962). To be noted: HepG2 Attagene cis-factorial SREBP reporter, mRNA; actives raise or lower the signal. An outline of the steps: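 Values derive from bidirectional curve fitting with DMSO as baseline. The underlying measurement is reporter mRNA from cis-element-regulated units in transiently transfected HepG2, quantified by RT-PCR and capillary electrophoresis after 24 h exposure.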

For assay [4], the target named is Signal transducer and activator of transcription 3 (Homo sapiens) (UniProt P40763). Put plainly: ATG_STAT3_CIS: Attagene CIS-FACTORIAL HepG2 Assay for human Signal Transducer and Activator of Transcription 3 (STAT3) (AID 2282963). To be noted: HepG2, Attagene cis-factorial STAT3 reporter transcription; actives raise or lower the signal. An outline of the steps: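 Fluorescence intensity of 6-FAM-labelled reporter fragments, separated by capillary electrophoresis after RT-PCR, gave the signal. Cells were HepG2 transfected with cis-element reporter units and treated 24 h; fitting was bidirectional relative to DMSO.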
Signal transducer and activator of transcription 3 (Homo sapiens), sequence (P40763 whole entry, looked up, the tested form may be a part): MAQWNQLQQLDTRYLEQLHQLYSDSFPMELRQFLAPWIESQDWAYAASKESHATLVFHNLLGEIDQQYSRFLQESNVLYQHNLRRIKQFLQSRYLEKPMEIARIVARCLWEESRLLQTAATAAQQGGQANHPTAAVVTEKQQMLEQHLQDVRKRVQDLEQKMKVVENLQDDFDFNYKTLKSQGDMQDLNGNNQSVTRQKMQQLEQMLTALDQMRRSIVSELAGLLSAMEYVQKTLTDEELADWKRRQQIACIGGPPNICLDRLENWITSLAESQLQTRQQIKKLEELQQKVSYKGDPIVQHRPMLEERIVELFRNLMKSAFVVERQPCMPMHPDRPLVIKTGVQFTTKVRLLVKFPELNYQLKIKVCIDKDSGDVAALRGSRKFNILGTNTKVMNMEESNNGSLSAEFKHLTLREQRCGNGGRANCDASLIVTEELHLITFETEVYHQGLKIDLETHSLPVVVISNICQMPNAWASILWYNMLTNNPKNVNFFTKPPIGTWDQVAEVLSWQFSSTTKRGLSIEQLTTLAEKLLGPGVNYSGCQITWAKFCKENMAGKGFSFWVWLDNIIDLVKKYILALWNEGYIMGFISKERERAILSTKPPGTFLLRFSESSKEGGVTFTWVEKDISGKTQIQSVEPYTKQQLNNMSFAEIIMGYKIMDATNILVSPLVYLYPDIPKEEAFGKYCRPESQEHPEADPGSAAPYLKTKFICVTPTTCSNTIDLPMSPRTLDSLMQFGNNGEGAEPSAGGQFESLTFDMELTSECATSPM

A short description of assay [5]: ATG_TA_CIS: Attagene CIS-FACTORIAL HepG2 Assay for human TA Basal Promoter (AID 2282964). Particulars: HepG2 Attagene CIS-factorial TA basal promoter reporter; actives raise or lower the signal. An outline of the steps: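 Steps: transfect HepG2 with MRTUs; dose 24 h; isolate RNA, DNase-treat, reverse-transcribe; PCR and FAM-label reporter cDNA; digest with HpaI 2h at 37 C; run capillary electrophoresis. Activity fitted both directions against DMSO.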

A short description of assay [6]: ATG_TCF_b_cat_CIS: Attagene CIS-FACTORIAL HepG2 Assay for human T-Cell-Factor with beta-catenin (TCF/b-cat) (AID 2282965). To be noted: HepG2 TCF/beta-catenin cis-reporter transcription, actives raise or lower the signal. The procedure, abridged: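 Cells of the HepG2 line carry transiently transfected reporter units whose promoters respond to endogenous factors. Twenty-four hours post-dosing, reporter mRNA induction is measured by fluorescent RT-PCR and capillary electrophoresis, with DMSO as baseline.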

A short description of assay [7]: ATG_TAL_CIS: Attagene CIS-FACTORIAL HepG2 Assay for human TAL Basal Promoter (AID 2282966).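 Also: background control endpoint measuring basal TAL promoter reporter mRNA not a specific factor.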 Particulars: HepG2 Attagene cis-factorial TAL promoter reporter; actives raise or lower the signal. An outline of the steps:
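Endogenous transcription-factor activity is sensed in HepG2 cells through transfected cis-promoter reporter constructs. After 24 h dosing, reporter transcripts are quantified by RT-PCR and capillary electrophoresis. Gain or loss of signal is fitted relative to DMSO.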

The nature of assay [8]: ATG_TGFb_CIS: Attagene CIS-FACTORIAL HepG2 Assay for human Transforming Growth Factor (TGF) (AID 2282967). To be noted: HepG2 Attagene CIS TGFb reporter, mRNA transcription; actives raise or lower the signal. An outline of the steps: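 Cells were dosed for 24 hours, after which total RNA was reverse-transcribed and reporter sequences amplified, labeled and sized by capillary electrophoresis. Activity was fitted in both directions against DMSO.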

Assay [9] addresses Nuclear receptor subfamily 1 group I member 3 (Homo sapiens) (UniProt Q14994). In words: ATG_CAR_TRANS: Attagene TRANS-FACTORIAL HepG2 Assay for human Constitutive Androstane Receptor (CAR) (AID 2282969; active = hit-call score of the fitted dose curve at least 0.9, where 1 is the maximum;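 also: activators raise reporter mRNA above DMSO so AC50 marks induction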). Particulars: HepG2 Attagene TRANS-FACTORIAL CAR reporter. The procedure, abridged:
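Transiently transfected HepG2, multiplex TRANS reporters (CAR-Gal4 chimera driving GAL4-UAS reporter). 24 h dosing. Readout: reporter transcript by RT-PCR + capillary electrophoresis, fluorescence intensity; positive direction vs DMSO.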

Assay [10] has as its target X-box-binding protein 1 (Homo sapiens) (UniProt P17861). Put plainly: ATG_Xbp1_CIS: Attagene CIS-FACTORIAL HepG2 Assay for human X-box Binding Protein 1 (XBP1) (AID 2282972). Particulars: HepG2 XBP1 cis-element reporter, Attagene multiplex; actives raise or lower the signal. An outline of the steps:
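Human hepatoma HepG2, cis-element reporter system, 24 h treatment; mRNA quantified by RT-PCR/CE fluorescence; fit relative to DMSO.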

Assay [11] can be described thus: ATG_VDRE_CIS: Attagene CIS-FACTORIAL HepG2 Assay for human Vitamin D Receptor Element (VDRE) (AID 2282968). To be noted: HepG2 VDRE cis-reporter transcription, actives raise or lower the signal. An outline of the steps: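 Compounds were applied for 24 h to HepG2 cells transfected with promoter-regulated reporter units. Total RNA was reverse-transcribed, and reporter amplicons were fluorescently labelled and sized by capillary electrophoresis.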

A short description of assay [12]: ATG_GAL4_TRANS: Attagene TRANS-FACTORIAL HepG2 Assay for GAL4 (Internal Marker) (AID 2282976; active = hit-call score of the fitted dose curve at least 0.9, where 1 is the maximum). To be noted: HepG2 Attagene TRANS GAL4 internal marker reporter. The procedure, abridged:
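Fluorescence from capillary electrophoresis of labelled RT-PCR products quantifies reporter mRNA induction after 24 h dosing of HepG2 cells carrying transfected GAL4-UAS reporter transcription units. Vehicle DMSO serves as baseline.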

Assay [13] concerns the target Glucocorticoid receptor (Homo sapiens) (UniProt P04150). In words: ATG_GR_TRANS: Attagene TRANS-FACTORIAL HepG2 Assay for human Glucocorticoid Receptor (GR) (AID 2282978; active = hit-call score of the fitted dose curve at least 0.9, where 1 is the maximum;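 also: activators score as hits since higher reporter transcript over DMSO is fitted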). Particulars: HepG2 Attagene TRANS GR reporter, mRNA transcription. The procedure, abridged: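 Measurement of GAL4-UAS-driven reporter mRNA in human HepG2 liver cells 24 h post-dosing, using RT-PCR with fluorescent labelling and capillary electrophoresis; the transfected constructs report exogenous NR-GAL4 chimera activity, fitted upward against DMSO.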

Assay [14] has as its target Bile acid receptor (Homo sapiens) (UniProt Q96RI1). In words: ATG_FXR_TRANS: Attagene TRANS-FACTORIAL HepG2 Assay for Farnesoid X Receptor (FXR) (AID 2282979; active = hit-call score of the fitted dose curve at least 0.9, where 1 is the maximum;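 also: hits raise reporter mRNA above DMSO so AC50 marks FXR activation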). To be noted: HepG2 Attagene TRANS FXR-GAL4 reporter transcription. The procedure, abridged:
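Chimeric FXR-GAL4 activity in transiently transfected human HepG2 liver cells is scored as induction of reporter mRNA after 24 h of dosing. Detection uses RT-PCR with fluorescent labelling and capillary electrophoresis, with DMSO serving as baseline.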

For assay [15], the target named is Estrogen receptor (Homo sapiens) (UniProt P03372). Put plainly: ATG_ERa_TRANS: Attagene TRANS-FACTORIAL HepG2 Assay for human Estrogen Receptor alpha (ERa) (AID 2282970; active = hit-call score of the fitted dose curve at least 0.9, where 1 is the maximum). To be noted: HepG2 Attagene TRANS ERa GAL4 reporter, mRNA. The procedure, abridged: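 Transfected HepG2 cells carrying GAL4-UAS-driven reporter units were dosed for 24 hours. Total RNA was reverse-transcribed, reporter sequences PCR-amplified, FAM-labelled, HpaI-digested and resolved by capillary electrophoresis. Increases over DMSO control defined activity.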
Estrogen receptor (Homo sapiens), sequence (P03372 whole entry, looked up, the tested form may be a part): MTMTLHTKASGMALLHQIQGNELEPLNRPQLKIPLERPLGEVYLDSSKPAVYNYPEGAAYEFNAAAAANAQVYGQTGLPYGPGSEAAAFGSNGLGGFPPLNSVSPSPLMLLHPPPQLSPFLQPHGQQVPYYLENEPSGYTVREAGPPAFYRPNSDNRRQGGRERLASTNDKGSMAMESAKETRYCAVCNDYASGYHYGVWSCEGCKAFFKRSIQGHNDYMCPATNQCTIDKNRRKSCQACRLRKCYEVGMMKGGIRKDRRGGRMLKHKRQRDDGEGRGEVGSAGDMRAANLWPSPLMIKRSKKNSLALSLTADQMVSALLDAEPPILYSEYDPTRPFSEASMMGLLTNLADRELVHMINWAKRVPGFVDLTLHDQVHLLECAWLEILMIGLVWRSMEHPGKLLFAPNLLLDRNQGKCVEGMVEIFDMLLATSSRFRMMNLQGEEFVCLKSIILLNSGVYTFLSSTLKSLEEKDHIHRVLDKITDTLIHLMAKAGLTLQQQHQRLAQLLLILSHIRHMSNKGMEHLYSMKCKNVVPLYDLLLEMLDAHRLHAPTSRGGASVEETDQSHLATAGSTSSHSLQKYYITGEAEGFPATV

Assay [16] deals with Estrogen-related receptor gamma (Homo sapiens) (UniProt P62508). In words: ATG_ERRg_TRANS: Attagene TRANS-FACTORIAL HepG2 Assay for human Estrogen-Related Receptor gamma (ERRg) (AID 2282977; active = hit-call score of the fitted dose curve at least 0.9, where 1 is the maximum;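 also: hits increase reporter signal over DMSO so potencies reflect activators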). Particulars: HepG2 Attagene TRANS reporter, ERRg transactivation. The procedure, abridged: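 Exogenous NR-Gal4 chimera activity measured as reporter transcript induction after 24 h in transiently transfected HepG2 cells. RNA reverse-transcribed, PCR-amplified, 6-FAM-labelled and resolved by capillary electrophoresis; increase over DMSO baseline.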
Estrogen-related receptor gamma (Homo sapiens), sequence (P62508 whole entry, looked up, the tested form may be a part): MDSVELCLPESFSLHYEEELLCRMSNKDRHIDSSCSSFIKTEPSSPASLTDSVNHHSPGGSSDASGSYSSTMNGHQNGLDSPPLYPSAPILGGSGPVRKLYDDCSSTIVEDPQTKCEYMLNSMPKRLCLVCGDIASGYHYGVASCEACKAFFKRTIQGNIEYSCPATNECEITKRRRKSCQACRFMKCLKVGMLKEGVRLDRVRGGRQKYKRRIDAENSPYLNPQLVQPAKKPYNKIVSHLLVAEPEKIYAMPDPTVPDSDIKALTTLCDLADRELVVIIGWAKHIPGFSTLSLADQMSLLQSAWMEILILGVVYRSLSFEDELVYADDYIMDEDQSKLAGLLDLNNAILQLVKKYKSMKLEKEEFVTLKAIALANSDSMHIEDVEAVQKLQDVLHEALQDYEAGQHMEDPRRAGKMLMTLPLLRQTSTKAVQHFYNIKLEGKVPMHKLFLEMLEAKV

For assay [17], the target named is Steroid hormone receptor ERR1 (Homo sapiens) (UniProt P11474). Put plainly: ATG_ERRa_TRANS: Attagene TRANS-FACTORIAL HepG2 Assay for human Estrogen-Related Receptor alpha (ERRa) (AID 2282971; active = hit-call score of the fitted dose curve at least 0.9, where 1 is the maximum). To be noted: HepG2 Attagene TRANS reporter, ERRa transactivation. An outline of the steps:
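HepG2 cells were transiently transfected with multiple GAL4-UAS reporter units, then dosed with compound for 24 h. Total RNA was reverse-transcribed, reporter cDNA PCR-amplified and fluorescently labelled, and fragments resolved by capillary electrophoresis; induction was compared with DMSO.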

The nature of assay [18]: ATG_M_19_TRANS: Attagene TRANS-FACTORIAL HepG2 Assay for M19 Transcription Factor (Internal Marker) (AID 2282974; active = hit-call score of the fitted dose curve at least 0.9, where 1 is the maximum). To be noted: HepG2 Attagene TRANS-FACTORIAL M19 internal marker reporter. The procedure, abridged:
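Measured here: internal-marker reporter transcript from HepG2 cells transfected with MRTUs, harvested at 24 h. cDNA PCR products were 6-FAM labelled by primer extension, cut with HpaI for 2 h at 37 C, and resolved by CE.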

Nuclear receptor subfamily 1 group I member 3 (Homo sapiens), sequence (Q14994 whole entry, looked up, the tested form may be a part): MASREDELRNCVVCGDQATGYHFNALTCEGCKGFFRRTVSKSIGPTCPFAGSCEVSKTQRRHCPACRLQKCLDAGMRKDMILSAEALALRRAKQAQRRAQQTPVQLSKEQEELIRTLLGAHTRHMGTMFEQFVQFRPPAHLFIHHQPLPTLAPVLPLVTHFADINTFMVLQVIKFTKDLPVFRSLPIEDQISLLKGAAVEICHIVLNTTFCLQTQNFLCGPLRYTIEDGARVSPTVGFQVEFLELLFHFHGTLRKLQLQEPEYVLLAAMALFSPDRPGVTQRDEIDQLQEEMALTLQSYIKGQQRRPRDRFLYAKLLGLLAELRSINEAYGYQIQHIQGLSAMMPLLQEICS
Bile acid receptor (Homo sapiens), sequence (Q96RI1 whole entry, looked up, the tested form may be a part): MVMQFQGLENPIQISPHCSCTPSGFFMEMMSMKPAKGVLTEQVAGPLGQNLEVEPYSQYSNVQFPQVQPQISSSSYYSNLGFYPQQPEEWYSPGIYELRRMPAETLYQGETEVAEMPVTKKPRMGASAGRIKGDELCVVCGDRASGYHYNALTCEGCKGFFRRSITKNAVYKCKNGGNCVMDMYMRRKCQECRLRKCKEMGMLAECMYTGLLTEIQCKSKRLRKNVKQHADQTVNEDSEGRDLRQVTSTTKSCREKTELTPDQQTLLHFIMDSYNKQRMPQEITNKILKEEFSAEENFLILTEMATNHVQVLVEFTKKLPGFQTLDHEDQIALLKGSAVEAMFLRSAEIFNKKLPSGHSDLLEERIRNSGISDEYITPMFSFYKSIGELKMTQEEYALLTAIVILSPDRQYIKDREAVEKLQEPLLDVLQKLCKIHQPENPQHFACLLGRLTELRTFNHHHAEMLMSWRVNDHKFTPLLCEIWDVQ
X-box-binding protein 1 (Homo sapiens), sequence (P17861 whole entry, looked up): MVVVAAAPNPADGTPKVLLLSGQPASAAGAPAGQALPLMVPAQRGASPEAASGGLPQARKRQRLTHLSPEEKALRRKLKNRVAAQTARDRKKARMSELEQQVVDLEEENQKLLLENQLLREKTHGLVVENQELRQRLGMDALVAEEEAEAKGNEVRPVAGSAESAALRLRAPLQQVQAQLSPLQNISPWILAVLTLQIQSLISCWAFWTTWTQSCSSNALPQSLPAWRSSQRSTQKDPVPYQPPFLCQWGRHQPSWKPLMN
Glucocorticoid receptor (Homo sapiens), sequence (P04150 whole entry, looked up, the tested form may be a part): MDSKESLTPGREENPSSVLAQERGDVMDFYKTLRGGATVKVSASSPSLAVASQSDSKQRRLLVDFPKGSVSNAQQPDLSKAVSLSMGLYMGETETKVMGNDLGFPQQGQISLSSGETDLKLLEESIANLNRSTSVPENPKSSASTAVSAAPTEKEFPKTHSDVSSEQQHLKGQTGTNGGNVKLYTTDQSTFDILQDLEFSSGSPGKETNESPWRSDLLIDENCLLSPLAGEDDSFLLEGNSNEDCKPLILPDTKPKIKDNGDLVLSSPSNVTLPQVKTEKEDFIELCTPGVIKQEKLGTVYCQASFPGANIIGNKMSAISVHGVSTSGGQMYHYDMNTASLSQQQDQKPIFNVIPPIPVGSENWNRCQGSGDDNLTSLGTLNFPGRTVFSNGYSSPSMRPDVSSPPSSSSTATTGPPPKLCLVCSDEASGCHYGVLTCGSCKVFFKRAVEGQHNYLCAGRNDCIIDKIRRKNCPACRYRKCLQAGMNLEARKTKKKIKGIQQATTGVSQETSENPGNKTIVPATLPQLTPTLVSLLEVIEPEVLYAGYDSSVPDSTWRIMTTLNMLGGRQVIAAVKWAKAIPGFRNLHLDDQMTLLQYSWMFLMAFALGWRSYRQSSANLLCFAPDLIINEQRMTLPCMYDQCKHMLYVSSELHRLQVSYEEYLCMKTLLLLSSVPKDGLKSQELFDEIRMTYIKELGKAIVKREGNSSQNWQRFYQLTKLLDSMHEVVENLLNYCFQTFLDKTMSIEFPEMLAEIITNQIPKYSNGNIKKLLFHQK
Steroid hormone receptor ERR1 (Homo sapiens), sequence (P11474 whole entry, looked up, the tested form may be a part): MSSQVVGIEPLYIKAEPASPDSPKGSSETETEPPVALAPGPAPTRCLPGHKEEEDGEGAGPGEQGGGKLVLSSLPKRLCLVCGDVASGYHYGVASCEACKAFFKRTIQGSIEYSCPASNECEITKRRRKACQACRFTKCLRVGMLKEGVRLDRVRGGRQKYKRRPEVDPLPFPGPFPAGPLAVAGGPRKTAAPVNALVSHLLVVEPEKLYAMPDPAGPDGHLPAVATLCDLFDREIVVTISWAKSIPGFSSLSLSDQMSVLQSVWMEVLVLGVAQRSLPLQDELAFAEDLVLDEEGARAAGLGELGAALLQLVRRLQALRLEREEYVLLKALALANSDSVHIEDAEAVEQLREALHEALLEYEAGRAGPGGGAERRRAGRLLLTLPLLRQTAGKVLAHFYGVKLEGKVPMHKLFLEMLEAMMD

Consider `Oc1c(Cl)cc(Cl)cc1Cl`, for which the outcome in [1], in assay [2], in assay [3], in assay [4], in assay [5] and in [6] was inactive. The call in assay [7], in assay [8], in [9] and in assay [10] was inactive.
Regarding `CN(C)C(=S)S`, the call in assay [1], in assay [2], in assay [3], in assay [4], in assay [5] and in assay [7] was inactive. The call in [8], in assay [11], in assay [10] and in assay [12] was inactive.
`COc1nn(C(=O)NS(=O)(=O)c2ccccc2OC(F)(F)F)c(=O)n1C`: the compound was called inactive in assay [1], in [2], in assay [3], in [4], in [5] and in [6]. For the same compound, the compound was called inactive in assay [7], in assay [8], in assay [11], in [10], in assay [12] and in assay [13]. Also, the compound was called inactive in [14].
Regarding `CCCCC(CC)COC(=O)Cl` (stereo not drawn), the compound was called inactive in assay [1], in assay [2], in assay [3], in [4], in assay [5] and in assay [6]. Moreover, the compound was called inactive in assay [7], in assay [8], in assay [9], in assay [15], in assay [10] and in assay [12]. Besides, the outcome in [16] was inactive.
Regarding `C=CCOC(F)(C(F)(F)F)C(F)(F)F`, the outcome in [1], in [2], in [3], in assay [4], in assay [5] and in assay [6] was inactive. The compound was classed as inactive in assay [7], in assay [8], in [17], in assay [10], in assay [12] and in [16]. For the same compound, the compound was classed as inactive in [13] and in assay [14].
For `Nc1nc(=S)[nH][nH]1`, the compound was classed as inactive in assay [1], in [2], in assay [3], in [4], in assay [5] and in assay [6]. The outcome in [7], in [8], in assay [11], in assay [10], in assay [12] and in [13] was inactive.
In the case of `CNC(=O)O/N=C/C(C)(C)S(C)(=O)=O`, the result in assay [2], in [3], in assay [4], in assay [5], in assay [6] and in assay [7] was inactive. Also, the compound was called inactive in assay [8], in assay [9], in [10] and in assay [18].
Consider `O=NN1CCCCCCC1`, for which the outcome in assay [1], in assay [2], in [3], in assay [4], in assay [5] and in assay [6] was inactive. In addition, the compound was called inactive in [7], in assay [8], in assay [9], in [15], in assay [10] and in assay [12]. Also, the call in [13] and in assay [14] was inactive.
`OC(Cc1ccccc1Cl)(Cn1[nH]cnc1=S)C1(Cl)CC1` (stereo not drawn): the AC50 in assay [1] is 145 µM (active); in assay [11], 18 µM (active); in [15] it was 5.83 µM (active); in [10] it was 100 µM (active). The outcome in assay [2], in assay [3], in assay [4], in assay [5], in [7] and in assay [8] was inactive. The compound was called inactive in assay [9] and in assay [14].

In general, AC50 refers to the concentration at which the activity in the assay is half-maximal.
